Values joined by “and” are separate entries in the source; they are usually repeats but may differ in a detail not shown here. Identical values can stand only once. Screen size: about 18,000 compounds; about 1,200 (6.7%) were called active. Entries that show only a call come without a potency. Inconclusive results (about 16%) are left out. The sample as a whole holds a higher share of actives than the screen did. Unmarked numbers belong to inactive results. Calls come from the whole dose curve; tested in HEK293 cells.
Potency is the fitted concentration of half-maximal effect.

The nature of this assay: qHTS for Inhibitors of binding or entry into cells for Marburg Virus. The note with it: Marburg virus pseudotype entry/binding inhibition, cell-based; series mostly up to 49.2 µM.
`S=C(NCCCc1cnc[nH]1)NCCCN(Cc1ccc(Cl)c(Cl)c1)c1ccc(Br)cn1`: the Potency was 20 µM (active).

Regarding `O=S(O)S(=O)(=O)O`, the activity change, negative = inhibition result is “inactive”. Regarding `Cc1cnc(C)c(-c2cc(F)c3c(c2)CC(CNC(=O)c2cccc(Cn4cccn4)c2)O3)n1` (stereo not given), the activity change, negative = inhibition result is “inactive”.

As for `COC(=O)[C@@H]1CC2=CC(=O)CC[C@]2(C)[C@@]23O[C@@H]2C[C@@]2(C)[C@@H](CC[C@@]24CCC(=O)O4)[C@H]13`, the activity change, negative = inhibition entry is “inactive”. Still for that read-out and setting: for `COc1ccc(C2=C(N3CCc4ccccc43)C(=O)NC2=O)cc1` the value was “inactive”; for `CCCNC(=O)CC1OC(C2CCCCC2)Cc2ccccc21` (stereo not given), -26.1% [at 8.59 µM]. Consider `C[C@H]1CCC[C@@]2(C)CCCC[C@]12O`, for which the activity change, negative = inhibition entry is “inactive”. On the same count and under the same terms, then `CC(C)(C)OC(=O)Nc1ccc(OCc2cn(CC(=O)c3ccc(O)cc3)nn2)cc1`, with “inactive”. The same measure, in the same setting: then `CC(=O)OC[C@H]1O[C@H](C#Cc2ccccc2)C=C[C@@H]1OC(C)=O`, with 21% [at 8.59 µM]; and `C=CCOC(=O)C(=C)C`, with “inactive”; and `CO[C@H]1[C@H](NC(=O)C(C)C)c2ccccc2C12CCN(Cc1cnc(N(C)C)s1)CC2`, with “inactive”. Still for that read-out and setting: for `NC[C@@H]1O[C@H](O[C@@H]2[C@H](O[C@@H]3O[C@H](CO)[C@@H](COC[C@H]4O[C@@H](CN)[C@@H](O)[C@@H](O)[C@@H]4N)[C@@H]3O)[C@@H](O)[C@@H](N)C[C@H]2N)[C@@H](N)[C@H](O)[C@@H]1O` the value was “inactive”; for `COC(=O)[C@@]1(C=C[C@@H](C)[C@H](OC)c2ccccc2Br)[C@@H]2Oc3ccccc3[C@@H]21`, 4.01% [at 8.59 µM].

For the compound `COc1ccccc1C1CN(CCNC(=O)C2=CCCC2)Cc2ccccc2O1` (stereo not given), the activity change, negative = inhibition result was “inactive”.

For the compound `COc1ccc(-c2nc3c(c4c2C[C@H](c2ccccc2)OC4)CN(C(=O)c2ccco2)CC3)c(C)c1`, the activity change, negative = inhibition was 13.2% [at 8.59 µM].

Take `COc1ccc(C2CC(=O)Oc3ccc(C(C)(C)C)cc32)cc1` (stereo not given): the activity change, negative = inhibition entry was “inactive”. `CCOC(OCC)OCC`: the activity change, negative = inhibition entry was “inactive”.

As to `COC(=O)c1cc(C(=O)OC)n2ccc3cc(OC)c(OC)cc3c12`, the activity change, negative = inhibition is 51.8% [at 8.59 µM].

`O=C(O)C1CCN(c2ncnc3ccc(-c4ccccc4C(F)(F)F)cc23)CC1`: the Potency is 112 µM (active). Consider `COCOCCn1cc(CN2CCS(=O)(=O)N(Cc3ccc(-c4cccc(N(C)C)c4)cc3)C(CC(C)C)C2=O)nn1` (stereo not given), for which the activity change, negative = inhibition result was “inactive”. With `COc1ccc(-c2nc(-c3ccccc3)oc2Nc2ccc3ccccc3c2)cc1`, the activity change, negative = inhibition result is “inactive”. The same measure, in the same setting: then `COc1ccc2c(c1)O[C@@H](c1ccc3c(c1)OCO3)[C@H](OC(=O)NCc1ccco1)C2=O`, with “inactive”; and `O=S1(=O)CC(N2CCC(Cc3ccccc3)CC2)CN1Cc1ccccc1` (stereo not given), with “inactive”. Consider `COC12CC[C@@]3(C[C@@H]1C(C)(O)C(C)(C)C)[C@H]1Cc4ccc(O)c5c4[C@@]3(CCN1CC1CC1)[C@H]2O5` (stereo not given in full), for which the Potency was 15.8 µM (active). Regarding `Cc1cccc(CN2CCN(C3CN(Cc4cn(Cc5ccccc5F)nn4)S(=O)(=O)C3)CC2)c1` (stereo not given), the activity change, negative = inhibition entry was “inactive”. The same measure, in the same setting: then `Cc1cc2oc(=O)cc(CN(C)Cc3ccccc3)c2cc1Cl`, with “inactive”; and `COc1cc2c(cc1OC)[C@@H]1O[C@](CCCCN3C(=O)c4ccccc4C3=O)(C2)Oc2c1c(=O)oc1ccc(F)cc21`, with 2.42% [at 8.59 µM]. Still for that read-out and setting: then `CC(C)NC[C@H](O)c1ccc2ccccc2c1`, with “inactive”; and `CC12C=C(C=Cc3ccc(F)cc3)C(C)(C1)C(c1ccc(F)cc1)CC2=O` (stereo not given), with 8.67% [at 8.59 µM]. `O=C(Nc1cccc(C(=O)N2CCCC2)c1)c1ccccc1`: the activity change, negative = inhibition entry was “inactive”. The same measure, in the same setting: then `COC(=O)CC=C[C@@H](C)[C@H](NC(=O)OCC(Cl)(Cl)Cl)c1ccc2ccccc2c1`, with -17.9% [at 8.59 µM].

Take `COc1ccc([C@H]2C[C@@H](n3cc(COC(=O)c4ccccc4)nn3)[C@H](O)CN2C(=O)c2cccs2)cc1`: the activity change, negative = inhibition result was “inactive”.

In the case of `CC(=O)OC[C@H]1O[C@H](C#CC2=CCCCC2)C=C[C@H]1OC(C)=O`, the activity change, negative = inhibition was -20.8% [at 8.59 µM]. The same measure, in the same setting: then `COC(=O)CCCC1=CC2=C(c3ccccc3)C(=O)C(C)(OC(=O)C3CCCC3)C(=O)C2=CN1c1ccc(OC)cc1` (stereo not given), with -5.26% [at 8.59 µM]; and `C[C@H]1Cc2c(COc3ccccc3)nc3c(c2CO1)CN(C(=O)Nc1cccc(C#N)c1)CC3`, with 2.49% [at 8.59 µM] and 20.7% [at 8.59 µM]. For the compound `CCC(C(=O)OCCN(CC)CC)c1ccccc1` (stereo not given), the activity change, negative = inhibition entry was “inactive”. With `CCOC(=O)C1=C(C)c2ccccc2OC1C(=O)OCC` (stereo not given), the activity change, negative = inhibition entry was “inactive”. On the same count and under the same terms, for `COc1ccccc1-c1ccnc(-n2ncc(C(=O)NCCc3ccncc3)c2C)n1` the value was “inactive”; for `CCC(C)(C)N=C(NC#N)Nc1cccnc1`, “inactive”; for `Cc1ccc(NC(=O)O[C@@H]2C(=O)c3cc(Br)ccc3O[C@H]2c2ccc3c(c2)OCO3)cc1Br`, “inactive”. Consider `CN1CCC[C@@H]1CCO[C@](C)(c1ccccc1)c1ccc(Cl)cc1`, for which the Potency is 14.1 µM (active) and 28.2 µM (active). With `CC[C@@H]1CN2CC[C@@H]1C[C@H]2[C@H](O)c1ccnc2ccc(OC)cc12`, the Potency is 31.6 µM (active). `CC(C)(Cc1c[nH]c2ccc(Cl)cc12)NCCOc1ccccc1OCC1CC1`: the Potency is 11.2 µM (active) and 8.91 µM (active). As to `NNc1nnc(Cc2ccncc2)c2ccccc12`, the Potency was 11.2 µM (active). For the compound `CO/N=C(\C(=O)N[C@@H]1C(=O)N2C(C(=O)O)=C(C[N+]3(C)CCCC3)CS[C@H]12)c1csc(N)n1`, the activity change, negative = inhibition entry was “inactive”.

(Values after PubChem BioAssay AID720532 (National Center for Advancing Translational Sciences (NCATS), 2013).)
